Assay results as given in PubChem BioAssay AID720550 (National Center for Advancing Translational Sciences (NCATS), 2013).
Records with an inconclusive call do not appear. Entries that show only a call come without a potency. Activity calls are given as the source filed them. Calls follow the shape of the dose curve; as a rule, active = well fitted curve in the direction sought with a large enough effect; inconclusive = small, poorly fitted or top-dose-only effect, or another doubt; inactive = no such curve, though single readings can be large or run the other way.

Assay: qHTS for Inhibitors of Bloom's syndrome helicase (BLM): Thiazole Orange DNA Binding Counterscreen for SAR.
Details: fluorescence; Potency: Thiazole orange DNA displacement; series mostly up to 57.1 µM
Excerpt: Human RecQ DNA helicases participate in maintenance of genome stability and DNA repair. While other types of helicases have been explored as targets for drug development, members of the RecQ family have remained less well characterized. Mutations of the Bloom helicase gene have been associated with the rare human genetic disease called Bloom syndrome. […] Moreover, identified inhibitors can be used in cells and animal models to examine the consequences of inhibition on the survival of cancer cells where it has been shown that BLM plays an important role.
A fluorescence-based, biochemical assay in 1536 well format was developed to evaluate inhibition of BLM DNA unwinding activity. This assay was used to screen the MLPCN library. The resulting compounds were subjected to orthogonal and secondary biochemical assays to triage the initial hits, to classify compounds based on mode of action and to derive structure activity relationships (SARs) of candidate effectors. The Thiazole Orange (ThO) DNA binding (TO-binding) is used to eliminate inhibitors that operate via nonspecific DNA binding. This displacement assay is miniaturized for a 1536-well format and utilizes a ThO dye bound to unlabeled DNA. Inactivation or no significant activity is the desired outcome for this assay.
NIH Chemical Genomics Center [NCGC]
NIH Molecular Libraries Probe Centers Network [MLPCN]
Assay Submitter (PI): Opher Gileadi, Structural Genomics Consortium, University of Oxford, UK
Compounds were added to a 4 uL mixture of 50 nM DNA and 100 nM ThO via pintool transfer. The fluorescence signal (excitation 480 nm, emission 530 nm) was measured after 15 min incubation at room temperature using the ViewLux CCD imager.
In the case of `N/C(=N\c1nnc(-c2ccncc2)s1)Nc1ccc(Cl)c(Cl)c1`, the Potency is reported as “inactive”. With `O=C(Nc1ccc(F)nc1)Nc1nnc(-c2ccncc2)s1` the Potency was “inactive”. For `O=C(Nc1ccc(F)c(F)c1)Nc1nnc(-c2ccncc2)s1`, the Potency was “inactive”. In the case of `O=C(Nc1ccc(Cl)c(Cl)c1)Nc1ccnc(-c2ccncc2)n1`, the Potency is reported as “inactive”. For `N#Cc1ccc(NC(=O)Nc2nnc(-c3ccncc3)s2)cc1`, the Potency was “inactive”. With `COc1ccc(NC(=O)Nc2ccc(-c3nc4ccccc4[nH]3)cc2)cc1OC` the Potency was “inactive”. In the case of `O=S(=O)(Cc1ccc(Cl)c(Cl)c1)Nc1nnc(-c2ccncc2)s1`, the Potency is reported as “inactive”. For `O=C(Nc1ccc(N2CCOCC2)c(F)c1)Nc1nnc(-c2ccncc2)s1`, the Potency was “inactive”. With `S=C(Nc1ccc(Cl)c(Cl)c1)Nc1nnc(-c2ccncc2)o1` the Potency was “inactive”. With `O=C(Nc1nnc(-c2ccncc2)s1)Nc1ccc(Cl)c2ccccc12` the Potency was “inactive”. For `O=C(Nc1ccc(Cl)c(Cl)c1)Nc1nnc(-c2cccnc2)s1`, the Potency was “inactive”. With `Cc1ccccc1-c1nnc(NC(=O)Nc2ccc3ccccc3c2)s1` the Potency was “inactive”. In the case of `O=C(Nc1ccc2ccccc2c1)Nc1nnc(-c2ccc(Cl)cc2Cl)s1`, the Potency is reported as “inactive”. For `O=C(Nc1ccccc1)Nc1nnc(-c2ccncc2)s1`, the Potency was “inactive”. With `O=C(Nc1ccc(F)c(C(F)(F)F)c1)Nc1nnc(-c2ccncc2)s1` the Potency was “inactive”. For `O=C(Nc1ccc2ccccc2c1)Nc1cccc(-c2ccncc2)n1`, the Potency was “inactive”. For `O=C(Nc1ccc2ccccc2c1)Nc1nnc(-c2ccc(Cl)cc2)s1`, the Potency was “inactive”. For `COc1ccccc1CNC(=O)Nc1nnc(-c2ccncc2)s1`, the Potency was “inactive”. In the case of `O=C(Nc1ccc2c(c1)OCCO2)Nc1nnc(-c2ccncc2)s1`, the Potency is reported as “inactive”. For `O=C(Nc1ccc(Cl)c(Cl)c1)Nc1nc(-c2ccncc2)cs1`, the Potency was “inactive”. For `O=C(Nc1ccc(Br)c(Br)c1)Nc1cccc(-c2ccncc2)n1`, the Potency was “inactive”. For `Cc1cc(C)c(-c2nnc(NC(=O)Nc3ccc4ccccc4c3)s2)c(C)c1`, the Potency was “inactive”. In the case of `O=C(Nc1cccc(C(F)(F)F)c1)Nc1nnc(-c2ccncc2)s1`, the Potency is reported as “inactive”. In the case of `O=C(Nc1ccc2sccc2c1)Nc1nnc(-c2cccnc2)s1`, the Potency is reported as “inactive”. With `O=C(Nc1ccc2sccc2c1)Nc1nnc(-c2ccncc2)s1` the Potency was “inactive”. In the case of `CC(C)(C)c1cccc(NC(=O)Nc2nnc(-c3ccncc3)s2)c1`, the Potency is reported as “inactive”. In the case of `O=C(Nc1ccc(Cl)c(Cl)c1)Nc1nnc(-c2ccncc2)o1`, the Potency is reported as “inactive”. For `O=C(Nc1ccc2ccccc2c1)Nc1nnc(-c2ccncc2)o1`, the Potency was “inactive”. In the case of `O=C(Nc1ccc(Cl)cc1)Nc1nnc(-c2ccncc2)s1`, the Potency is reported as “inactive”. In the case of `O=C(Nc1ccc(Cl)c(Cl)c1)Nc1nnc(Br)s1`, the Potency is reported as “inactive”. In the case of `O=C(Cc1ccc2ccccc2c1)Nc1nnc(-c2ccncc2)s1`, the Potency is reported as “inactive”. With `O=C(Nc1nnc(-c2ccncc2)s1)Nc1ccc(Cl)cc1Cl` the Potency was “inactive”. For `O=C(Nc1nnc(-c2ccncc2)s1)Nc1cc(C(F)(F)F)ccc1F`, the Potency was “inactive”. With `N#Cc1cc(NC(=O)Nc2cccc(-c3ccncc3)n2)ccc1Cl` the Potency was “inactive”. For `O=C(Nc1nnc(-c2ccncc2)s1)Oc1ccc2ccccc2c1`, the Potency was “inactive”. For `Cc1cc(NC(=O)Nc2cccc(-c3ccncc3)n2)ccc1Br`, the Potency was “inactive”. With `c1ccc2[nH]c(Nc3nnc(-c4ccncc4)s3)nc2c1` the Potency was “inactive”. With `O=C(Nc1ccc2ccccc2c1)Nc1nnc(-c2ccc(F)cc2)s1` the Potency was “inactive”. For `N#Cc1cc(NC(=O)Nc2nnc(-c3ccncc3)s2)ccc1-c1cn[nH]c1`, the Potency was “inactive”. For `O=C(Nc1ccc(F)c(C(F)(F)F)c1)Nc1nnc(C2CCCCC2)s1`, the Potency was “inactive”.
